PubChem BioAssay (EPA / NIEHS)
Inconclusive results are not listed. Calls of active or inactive are those of the source. The calls were made as follows, unless noted: active = hit-call score of the fitted dose curve at least 0.9, where 1 is the maximum; inconclusive = response in the unintended direction; inactive = score below 0.9.

Tests used:
[1] = Tanguay_ZF_120hpf_CIRC_legacy: (Legacy) Oregon State University Tanguay Lab 120 Hour Post-fertilization zebrafish Assay for Circulatory Malformation (AID 2283651)
Procedure, shortened: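 Dechorionated wild-type 5D zebrafish embryos, one per well, statically exposed from 6 to 120 hpf at 28C with 0.64% DMSO; circulatory malformation scored present/absent by brightfield microscopy at 120 hpf, dead embryos excluded.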

[2] = Tanguay_ZF_120hpf_SWIM_legacy: (Legacy) Oregon State University Tanguay Lab 120 Hour Post-fertilization zebrafish Assay for Swim Bladder Malformation (AID 2283654);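 also: swim bladder malformation in each larva scored yes or no under brightfield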
Procedure, shortened: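 Embryos lacking chorions were exposed individually and statically to test chemical from 6 to 120 hpf at 28C, with 0.64% DMSO as vehicle. At 120 hpf, swim bladder malformation was recorded as present or absent by brightfield microscopy.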

[3] = Tanguay_ZF_120hpf_TRUN_legacy: (Legacy) Oregon State University Tanguay Lab 120 Hour Post-fertilization zebrafish Assay for Truncated Body (AID 2283655)
Procedure, shortened: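 5D wild-type larvae; pronase dechorionation; static exposure 6→120 hpf, 28C; DMSO 0.64% final; 5uM trimethyltin chloride positive control. Readout: presence/absence of truncated body, analyzed relative to DMSO.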

[4] = Tanguay_ZF_120hpf_NC_legacy: (Legacy) Oregon State University Tanguay Lab 120 Hour Post-fertilization zebrafish Assay for Notochord and Tail Malformation (AID 2283656)
Procedure, shortened: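 Dechorionated Tropical 5D wild-type zebrafish embryos, one per well from 6 hpf, statically exposed to 120 hpf at 28C in 0.64% DMSO final. Notochord distortion scored present/absent by brightfield; dead embryos excluded.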

[5] = read-out: solute carrier (SLC22A6), SLC22A6 (gene 9356); test: LTEA_HepaRG_SLC22A6: Life Technologies and Expression Analysis (LTEA) Assay for solute carrier (SLC22A6) using HepaRG (AID 2283653; active = hit-call score of the fitted dose curve at least 0.9, where 1 is the maximum; inactive = score below 0.9); details: mRNA level, 48 h; actives raise or lower the signal
Procedure, shortened: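 This endpoint tracks SLC22A6 mRNA induction or suppression in human HepaRG cultures after 48 h dosing, concentrations reaching 100 uM. Values derive from bidirectional fitting against DMSO controls.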

[6] = read-out: solute carrier (SLC10A1), SLC10A1 (gene 6554); test: LTEA_HepaRG_SLC10A1: Life Technologies and Expression Analysis (LTEA) Assay for solute carrier (SLC10A1) using HepaRG (AID 2283657; active = hit-call score of the fitted dose curve at least 0.9, where 1 is the maximum; inactive = score below 0.9); details: mRNA level, 48 h; actives raise or lower the signal
Procedure, shortened: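 Transcript levels were measured by qRT-PCR after human HepaRG cells received test chemical for 48 hours, up to 100 uM in half-log dilutions. Values come from bidirectional concentration-response fitting relative to 0.5% DMSO vehicle.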

[7] = read-out: matrix metalloproteinase-1 (MMP1), MMP1 (gene 4312); test: LTEA_HepaRG_MMP1: Life Technologies and Expression Analysis (LTEA) Assay for matrix metalloproteinase-1 (MMP1) using HepaRG (AID 2283658; active = hit-call score of the fitted dose curve at least 0.9, where 1 is the maximum; inactive = score below 0.9); details: mRNA level, 48 h; actives raise or lower the signal
Procedure, shortened: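 Bidirectional concentration-response fitting relative to 0.5% DMSO gives the endpoint, derived from MMP1 mRNA levels (qRT-PCR) in human HepaRG cells treated 48 h with chemicals up to 100 uM.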

[8] = test system: Thyroperoxidase (TPO), gene 54314; test: CCTE_Simmons_AUR_rTPO: CCTE's Amplex UltraRed Assay for Thyroperoxidase (TPO) Inhibition, Simmons Lab (AID 2283662);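 as to AC50: potency for loss of signal meaning inhibition of peroxidase activity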
Procedure, shortened: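 Endpoint is decreased Amplex UltraRed fluorescence after a 30-min, 37C reaction of rat thyroid microsomes with 300 uM H2O2. Eight test concentrations (5 nM–87.5 uM final) in 0.5% DMSO, three biological replicates each.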

[9] = CCTE_Simmons_CellTiterGLO_HEK293T: Viability Assessment in CCTE's Assays for Thyroperoxidase (TPO) Inhibition, Simmons Lab (AID 2283665);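 as to AC50: cells exposed to compound for 24 h before readout; actives reduce ATP signal below DMSO vehicle meaning cytotoxicity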
Procedure, shortened: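 HEK293T cells in DMEM with 1% FBS, dosed 24 h at 37C with 8 concentrations, 5 nM–87.5 uM final, 0.5% DMSO. ATP measured by CellTiter Glo luminescence; loss of signal vs DMSO, three biological replicates.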

[10] = read-out: kallikrein-3 (KLK3), KLK3 (gene 354); test: LTEA_HepaRG_KLK3: Life Technologies and Expression Analysis (LTEA) Assay for kallikrein-3 (KLK3) using HepaRG (AID 2283652; active = hit-call score of the fitted dose curve at least 0.9, where 1 is the maximum; inactive = score below 0.9); details: mRNA level, 48 h; actives raise or lower the signal
Procedure, shortened: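 Differentiated human HepaRG cells in serum-free induction medium exposed 48 h in duplicate, eight-point half-log series from 100 uM in 0.5% DMSO. KLK3 mRNA by qRT-PCR, normalised to ACTB, GAPDH, POLR2A; bidirectional fit versus DMSO.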

Measured: AC50

CC(C)(O)c1cnn2c(-c3ccc(F)c(-c4c(F)cccc4C#N)c3)cnc2n1
inactive: [1] | [2] | [3]

CNC(=O)Oc1cccc2c1OC(C)(C)C2
inactive: [1] | [2] | [4]
active: [3] 12.6 µM

CC(C)(C)OOC(=O)c1ccccc1
inactive: [1] | [2] | [3]

CO[C@@H]1[C@H](OC(=O)NC(=O)CCl)CC[C@]2(CO2)[C@H]1[C@@]1(C)O[C@@H]1CC=C(C)C
active: [6] 0.389 µM
inactive: [1] | [5] | [2] | [3] | [4] | [7] | [8] | [9]

[O-][Cl+]O
inactive: [1] | [2]

c1ccc(C2CO2)cc1 (centres undefined)
inactive: [1] | [2] | [3] | [4]

CN(C)C(=O)Nc1ccc(Cl)cc1
inactive: [1] | [10] | [5] | [2] | [3] | [4] | [6] | [7] | [9]
active: [8] 21.7 µM

Nc1ccc(Cl)cc1N
active: [6] 20.9 µM | [7] 50 µM | [8] 13.1 µM
inactive: [1] | [5] | [2] | [3] | [9]

C[C@]12C=CC3=C4CCC(=O)C=C4CC[C@H]3[C@@H]1CC[C@@H]2O
active: [6] 16.1 µM | [8] 7.23 µM | [9] 6.42 µM
inactive: [1] | [5] | [2] | [3] | [4] | [7]

CCCCCCCCCCCCCN1CC(C)OC(C)C1 (centres undefined)
inactive: [1] | [2] | [3]

Clc1ccccc1Cl
inactive: [1] | [2] | [3] | [4]

Cc1ccc([N+](=O)[O-])cc1
inactive: [1] | [10] | [5] | [2] | [3] | [4] | [6] | [7]

O=C(Nc1ccccc1)c1ccccc1I
active: [1] 76.6 µM
inactive: [2] | [3] | [4]

O=C1CCCO1
inactive: [1] | [2] | [3]

C1=Cc2cccc3cccc1c23
inactive: [1] | [10] | [5] | [2] | [3] | [4] | [6] | [7]

CC(C)COC(=O)c1ccccc1C(=O)OCC(C)C
inactive: [1] | [10] | [5] | [2] | [3] | [4] | [6] | [7]

CCCCCOC(=O)c1ccccc1C(=O)OCCCCC
inactive: [1] | [2] | [3] | [4]

ClC1=C(Cl)C2(Cl)C3C(Cl)C=CC3C1(Cl)C2(Cl)Cl (centres undefined)
inactive: [1] | [10] | [5] | [2] | [6] | [7]

CCOc1cccc(C2(N3CCN(c4ccccc4)CC3)CCC(C)CC2)c1 (centres undefined)
inactive: [1] | [2] | [3] | [4]

Clc1ccc(C(c2ccc(Cl)cc2)C(Cl)Cl)cc1
inactive: [1] | [2] | [3] | [4]

CCC[CH2][Sn]([Cl])([CH2]CCC)[CH2]CCC
inactive: [1] | [2] | [3] | [4]

ClC1=C(Cl)[C@]2(Cl)[C@H]3[C@H]([C@@H]4C=C[C@H]3C4)[C@@]1(Cl)C2(Cl)Cl
inactive: [1] | [2] | [3] | [4]

N#CC(Br)Br
inactive: [1] | [2] | [3] | [4]

CC(C)(C)OOC(C)(C)CCC(C)(C)OOC(C)(C)C
inactive: [1] | [2] | [3] | [4]

CCCCCCCCn1sccc1=O
inactive: [1] | [2] | [3] | [4]

Clc1ccc(C(c2ccc(Cl)cc2)C(Cl)(Cl)Cl)cc1
inactive: [1] | [2] | [3] | [4]

CCN(CC)CCO
inactive: [1] | [5] | [2] | [3] | [4] | [6] | [7]
